Data reported in ChEMBL document CHEMBL3988442, “University of Dundee, Small-Polar-MMV Screening Library” (2021).
Among all 48,000 compounds or so, about 13,000 (27%) showed an effect of 50% or more. This is one part of the list.

system: Wolbachia pipientis; assay: Anti-Wolbachia Cell-Based Screen; type: functional; parameters: scale not given: in the data most compounds retested in dose-response had high values; conditions: 5 µM

Row | Compound | Percent Effect [%]
1 | CC(C)C(NC(=O)NCC1(CO)CC1)c1nnc2n1CCC2 (centres undefined) | 14.94
2 | Cc1nc(C2CCCN2CC(=O)Nc2c(C)n[nH]c2C)no1 (centres undefined) | 89.73
3 | CCN1CC[C@@]2(C(=O)N3CCOCC3)CCN(C(=O)CC(C)C)CC[C@@H]12.O=C(O)C(F)(F)F | -11.51
4 | Cc1cccc(N2CCC(N3CCCC4(CN(C)C(=O)O4)C3)CC2)c1C (centres undefined) | 11.85
5 | CC(=O)N1C[C@H](NC(=O)c2csc(C(C)C)c2)[C@@H](C(C)C)C1 | -7.601
6 | Cc1cccc(CSc2ncc(Cl)c(C(=O)O)n2)c1 | 112.8
7 | Cn1c(=O)[nH]c(=O)n2c(CC(=O)NCc3ccccc3)cnc12 | 108.8
8 | COCC(=O)N1CCN(C(C)C(=O)NC(C)C)CC1 (centres undefined) | 2.538
9 | Cc1ccc2c(n1)N(CCn1cccn1)CCN(C(=O)NC(C)C)C2 | 112.2
10 | CC(C)(C)c1nc(CC(=O)NC2CCN(C3CC3)C2)cs1 (centres undefined) | -2.238
11 | Cc1ccc(C(=O)CCC(=O)N2CCC(c3nncn3C)CC2)cc1 | -0.3599
12 | Cc1cnc(N2Cc3nccn3CC(Cn3ncccc3=O)C2)nc1.O=C(O)C(F)(F)F (centres undefined) | 104.6
13 | CC(Cn1cccn1)NC(=O)N1CCN(Cc2cccs2)CC1 (centres undefined) | 7.648
14 | COc1ccc(C(=O)N2C[C@@H](O)[C@H](NCCc3ncccc3C)C2)cc1 | 97.07
15 | CCc1noc(C(C)N(C)Cc2ccc(OC)c(OC)c2)n1 (centres undefined) | 9.709
16 | Cc1nc(CC(=O)N2CCN(c3ccc(N(C)C)cc3)CC2)cs1 | -7.561
17 | CC(C)c1nc(COc2cccc3c2NC(=O)CO3)cs1 | -10.7
18 | CCCc1cc(=O)[nH]c2nnc(SCC(=O)NCCc3ccccc3)n12 | 12.93
19 | Cn1nccc1NC(=O)Cn1ccc(-c2ccc3c(c2)OCO3)n1 | 132.1
20 | COc1ccc(C(C)C)cc1C1CC(=O)NCc2nc(N(C)C)sc21 (centres undefined) | -38.77
21 | CCOc1ccc(OCc2nccc(-c3cc(C(=O)O)ccn3)n2)cc1 | -79.36
22 | COc1ccc(-c2noc(Cn3cnc(C)c3)n2)c(OC)c1OC | 10.58

Row | Compound | Percent Effect [%]
23 | c1ccc(Cn2cc(CNCC3CCCN3c3cccnn3)cn2)cc1 (centres undefined) | 20.91
24 | O=C(NCCCN1CCOCC1)c1ccn(-c2ccc3ccccn23)n1.O=C(O)C(F)(F)F | -6.828
25 | Cc1ccc(NCc2cncc3c2CCN(Cc2ccccn2)C3)nn1.Cl.Cl | 108.9
26 | CCN(C)S(=O)(=O)NCC1(c2cccc(Br)c2)CC1 | 0.1722
27 | O=C(c1ccn(-c2ccccc2Cl)n1)N1CCSCC1 | -7.672
28 | CCN1CCN(c2ccc(F)cc2C(C)NCc2cscn2)CC1 (centres undefined) | 16.44
29 | NC(=O)C1CCN(C(=O)Cc2ccc(Cl)c(Cl)c2)CC1 | -1.39
30 | O=C(O)C(F)(F)F.O=C(O)c1c(-c2ccoc2)ncc2c1CCN(C1CCOC1)C2 (centres undefined) | -27.15
31 | COc1ccc(CC(=O)NC2(C)CCS(=O)(=O)C2)cc1F (centres undefined) | 7.488
32 | O=C(CSCc1ccccn1)N(Cc1ccsc1)C1CC1 | -10.63
33 | COCCNc1cc(C2CCCNC2)ccn1.Cl (centres undefined) | 131.3
34 | COCc1ccccc1C(=O)NCC(O)c1ccc(Cl)s1 (centres undefined) | 11.9
35 | c1ncn(CC2CN(Cc3noc(C4CC4)n3)CCO2)n1 (centres undefined) | 0.6807
36 | Cc1cc(NC(=O)CN2CCn3c(nnc3C3CC3)C2)no1 | -12.55
37 | Cc1nc2cc(OCc3nc(C(=O)NC(CO)CO)co3)ccc2s1 | -12.2
38 | COCC1c2c(cnn2CC2CCOCC2)CCN1Cc1ccoc1.O=C(O)C(F)(F)F.O=C(O)C(F)(F)F (centres undefined) | -3.551
39 | O=C(Nc1cccnc1)NC1CCN(c2ccccc2OC(F)F)C1 (centres undefined) | -19.82
40 | N#Cc1ccc(SCCOCCO)c(Cl)c1 | -25.21
41 | Cc1cc(NCCOCCS(C)(=O)=O)nc2ccccc12 | -11.25
42 | O=C(NCCOc1ccc(F)c(F)c1)NCc1ccncc1 | -13.71
43 | O=C(c1ccc[nH]1)N1CCCn2c(nnc2Cn2cccn2)C1 | 88.61
44 | Cl.O=C(C1CCCC1)N1C[C@@H](c2ccsc2)[C@@H]2CN(C3CCCC3)CC[C@@H]21 | 194.4

Row | Compound | Percent Effect [%]
45 | N#Cc1ccccc1CN1CCCCC1Cn1cncn1 (centres undefined) | 7.073
46 | Cc1cccc(N(C)Cc2nc3c(cnn3C)c(=O)[nH]2)c1C | -8.766
47 | Cc1nc(CCNC(=O)NCc2ccc(N(C)C)nc2)cs1 | 2.776
48 | Cc1noc(C)c1CCCNC(=O)C1CCN(C(=O)C2CC2)CC1 | 11.33
49 | CN(Cc1ccco1)Cc1cncc2c1CCN(c1ncccn1)C2.Cl.Cl | 2.734
50 | COCCn1/c(=N\C(=O)CN(C)S(C)(=O)=O)sc2cc(OC)ccc21 | -16.36
51 | CC(C)Cc1noc(CN(C)c2cc(N(C)C)ncn2)n1 | 110.5
52 | CCc1nc(CNc2ccc(C(=O)N3CCSCC3)cc2C)no1 | 92.2
53 | O=C(O)C(F)(F)F.O=C(c1ccoc1)N1CCC2(CC1)COC(COc1ccccn1)C2 (centres undefined) | 19.26
54 | Cc1noc(CN(Cc2ccc3c(c2)OCO3)C2CCCC2)n1 | 3.676
55 | O=C(O)C(F)(F)F.O=C(O)C(F)(F)F.c1csc(CN2CCC3(CCCN3CC3CC3)CC2)n1 | 0.06996
56 | CN(Cc1ccc(Cl)c(F)c1)C(=O)CCc1ccncc1 | 0.9629
57 | Cc1noc(CCCC(=O)Nc2ncccc2Br)n1 | -19.61
58 | CN(C)CCNC(=O)c1cc2c(s1)CCN2S(C)(=O)=O | 114.7
59 | NCCCC(=O)N1CCC2(CC1)CN(C(=O)c1ccc(Cl)cc1)CCO2 | 114.9
60 | NCCO[C@H]1C[C@@H](O)C12CCN(C(=O)COc1cccc(Cl)c1)CC2 | -10.97
61 | O=C(CCc1nnc2ccccn2c1=O)NCc1ccco1 | 105.9
62 | COCCN1CCC2(CCC1=O)CN(c1ccnc(SC)n1)CCN2C (centres undefined) | 3.783
63 | Cn1cc(CN2CCO[C@H]3CN(Cc4ccsc4)C[C@H]32)cn1 | -4.934
64 | Cc1cnccc1N1CCCN(Cc2ccc(-c3cc[nH]n3)o2)CC1 | 39.38
